From PubChem BioAssay
For part of these data: Measured potencies and affinities stand elsewhere. Active and inactive are the calls of the source.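 The calls were made as follows, unless noted: active = signal rise over 3 SD above mean of control wells given weak agonist, in both repeats and first screen; inactive = the rest.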

What was measured:
[1] = test system: TRPC4 beta (transient receptor potential cation channel C4), mouse; test: activators of mouse TRPC4 channel, confirmation, cell-based, Fluo4 calcium, HEK293 TRPC4beta/mu-opioid, duplicates, 10 µM (AID 2426;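 active = fluorescence ratio normalized to control raised more than 50% in primary screen plus both repeat runs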); conditions: Fluo4 calcium fluorescence, at 10 µM; stronger effect = higher value
[2] = test system: transient receptor potential cation channel C4 beta (TRPC4), mouse; test: activators of mouse TRPC4 channel, confirmation, cell-based, second round, Fluo4, HEK293 TRPC4beta/mu-opioid, 1 µM (AID 2461;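 active = primary screen active and over 50% activation in each of two duplicate runs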); conditions: Fluo4 calcium fluorescence, at 1 µM; stronger effect = higher value
[3] = test system: TRPC4 (transient receptor potential cation channel C4 beta), mouse; test: positive allosteric modulators of mouse TRPC4, confirmation, cell-based, second round, Fluo-4, HEK293 TRPC4beta/mu-opioid, 1 µM (AID 2554;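 active = primary screen hit whose fluorescence ratio, in both repeats, exceeds the weak agonist control mean by 3 SD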); conditions: DAMGO EC20, Fluo-4 calcium flux, at 1 µM; stronger effect = higher value
[4] = test system: TRPC4 beta (transient receptor potential cation channel C4), mouse; test: positive allosteric modulators of mouse TRPC4, confirmation, cell-based, Fluo-4, HEK293 TRPC4beta/mu-opioid (AID 2555;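 active = primary screen hit whose calcium fluorescence ratio, in both repeats, exceeds the weak agonist control mean by 3 SD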); conditions: DAMGO EC20, Fluo-4 calcium flux, at 10 µM; stronger effect = higher value
[5] = molecular target: Short transient receptor potential channel 4 (Mus musculus) (UniProt Q9QUQ5); test: inhibitors of mouse TRPC4 channel, confirmation, cell-based, Fluo4, HEK293 TRPC4beta/mu-opioid (AID 2636;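 active = calcium signal cut by more than 3 SD below the full-agonist control yet still positive, in both repeats and the earlier primary screen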); conditions: DAMGO, Fluo4 calcium flux, at 10 µM; stronger effect = higher value
[6] = molecular target: Short transient receptor potential channel 4 (Mus musculus) (UniProt Q9QUQ5); test: inhibitors of mouse TRPC4 channel, confirmation, cell-based, second round, Fluo4, HEK293 TRPC4beta/mu-opioid, 1 µM (AID 2637;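 active = calcium signal ratio cut to more than 3 SD under the fully stimulated control mean yet still positive, in both repeats and the primary screen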;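 as to inhibition: percent of integrated ratio relative to wells lacking test compound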); conditions: Fluo4 calcium flux, DAMGO, at 1 µM; stronger effect = higher value
[7] = molecular target: Short transient receptor potential channel 4 (Mus musculus) (UniProt Q9QUQ5); test: mouse TRPC4 channel activators, dose response, cell-based, HEK293 TRPC4/mu-opioid, Fluo-4 calcium (AID 434937;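 active = primary screen activator hit with a dose response curve and TRPC4 channel activation at any tested dose; inactive = no activation, no dose response, or not a primary hit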)
[8] = molecular target: Short transient receptor potential channel 4 (Mus musculus) (UniProt Q9QUQ5); test: TRPC4 positive allosteric modulators, dose response, cell-based, HEK293 TRPC4/mu-opioid, Fluo-4 calcium, EC20 DAMGO (AID 434941;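 active = earlier screen potentiator hit that boosts the TRPC4 ion channel at some dose, with a dose response; inactive = no potentiation, no dose response, or not a prior hit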;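 also: calcium entry triggered by an EC20 dose of DAMGO at the co-expressed mu-opioid receptor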)
[9] = molecular target: Short transient receptor potential channel 6 (Mus musculus) (UniProt Q61143); test: inhibition of mouse TRPC6 channel, confirmation, selectivity assay for TRPC4 inhibitor project, cell-based, HEK293, membrane potential dye, duplicate (AID 434948;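 active = active in primary screen and both duplicates, each dropping signal beyond three positive-control SD with fluorescence still positive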); conditions: HEK293 TRPC6, membrane potential dye fluorescence, at 10 µM, stimulated with maximal-effect acetylcholine; stronger effect = higher value
[10] = molecular target: Short transient receptor potential channel 6 (Mus musculus) (UniProt Q61143); test: activation of mouse TRPC6 channel, confirmation, selectivity assay for TRPC4 activator project, cell-based, HEK293, membrane potential dye, duplicate (AID 434950;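 active = membrane potential signal rise above negative control mean plus 3 SD in both duplicates, also active in the earlier TRPC4 screen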); conditions: HEK293 TRPC6, membrane potential fluorescence, at 10 µM; stronger effect = higher value
[11] = molecular target: Short transient receptor potential channel 6 (Mus musculus) (UniProt Q61143); test: TRPC6 potentiation by TRPC4 potentiator hits, confirmation, selectivity assay for TRPC4 potentiator project, HEK293 cells, membrane potential dye, duplicate (AID 434952;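 active = compound raising the membrane signal above positive-control mean plus 3 SD in both repeats, and a primary screen hit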); conditions: HEK293 TRPC6, membrane potential dye fluorescence, at 10 µM, maximal acetylcholine added after compound; stronger effect = higher value
[12] = molecular target: Short transient receptor potential channel 4 (Mus musculus) (UniProt Q9QUQ5); test: calcium flux activators in TRPC4/5HT1a cells, counter-screen for TRPC4 activator project, cell-based, second counter screen, HEK293 TRPC4/5HT1a, Fluo-4 (AID 434977;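 active = calcium signal rise above buffer-control mean plus 5 SD in both duplicates, and also a hit in the primary screen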); conditions: Fluo-4 calcium flux, at 10 µM; stronger effect = higher value
[13] = calcium flux inhibitors in TRPC4/5HT1a cells, confirmation, counter-screen for TRPC4 inhibitor project, cell-based, second counter screen, HEK293 TRPC4/5HT1a, Fluo-4 (AID 434978;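 active = primary screen active whose calcium signal fell more than 3 SD beyond the full-serotonin control mean in both duplicate plates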); conditions: Fluo-4 calcium flux, at 10 µM, serotonin added to trigger calcium flux; stronger effect = higher value
[14] = test system: TRPC4 (mouse), co-expressed with 5HT1a in HEK293; test: calcium flux potentiators in TRPC4/5HT1a cells, confirmation, counter-screen for TRPC4 potentiator project, cell-based, second counter screen, HEK293 TRPC4/5HT1a, Fluo-4 (AID 434979); conditions: Fluo-4 calcium flux, at 10 µM, serotonin added at its EC20 dose; stronger effect = higher value
[15] = calcium flux activation in mu-opioid HEK293 cells, confirmation, counter-screen for TRPC4 activator project, cell-based, HEK293 mu-opioid receptor line (AID 449723;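 active = hit in primary screen, with calcium signal over 5 SD above buffer well mean in both duplicates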;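 also: counter screen cells carry the mu-opioid receptor alone and lack TRPC4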); conditions: Fluo-4 calcium fluorescence, at 10 µM; stronger effect = higher value
[16] = calcium flux enhancement in mu-opioid HEK293 cells, confirmation, counter-screen for TRPC4 allosteric potentiator project, cell-based, HEK293 mu-opioid receptor line (AID 449724;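 active = calcium signal rise more than 3 SD above the low-dose agonist control mean, in both duplicate plates and the primary screen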); conditions: Fluo-4 calcium flux, at 10 µM, compound added before EC20 DAMGO stimulus; stronger effect = higher value

Measured: inhibition

Chain of Short transient receptor potential channel 4 (Mus musculus) (Q9QUQ5 whole entry, looked up): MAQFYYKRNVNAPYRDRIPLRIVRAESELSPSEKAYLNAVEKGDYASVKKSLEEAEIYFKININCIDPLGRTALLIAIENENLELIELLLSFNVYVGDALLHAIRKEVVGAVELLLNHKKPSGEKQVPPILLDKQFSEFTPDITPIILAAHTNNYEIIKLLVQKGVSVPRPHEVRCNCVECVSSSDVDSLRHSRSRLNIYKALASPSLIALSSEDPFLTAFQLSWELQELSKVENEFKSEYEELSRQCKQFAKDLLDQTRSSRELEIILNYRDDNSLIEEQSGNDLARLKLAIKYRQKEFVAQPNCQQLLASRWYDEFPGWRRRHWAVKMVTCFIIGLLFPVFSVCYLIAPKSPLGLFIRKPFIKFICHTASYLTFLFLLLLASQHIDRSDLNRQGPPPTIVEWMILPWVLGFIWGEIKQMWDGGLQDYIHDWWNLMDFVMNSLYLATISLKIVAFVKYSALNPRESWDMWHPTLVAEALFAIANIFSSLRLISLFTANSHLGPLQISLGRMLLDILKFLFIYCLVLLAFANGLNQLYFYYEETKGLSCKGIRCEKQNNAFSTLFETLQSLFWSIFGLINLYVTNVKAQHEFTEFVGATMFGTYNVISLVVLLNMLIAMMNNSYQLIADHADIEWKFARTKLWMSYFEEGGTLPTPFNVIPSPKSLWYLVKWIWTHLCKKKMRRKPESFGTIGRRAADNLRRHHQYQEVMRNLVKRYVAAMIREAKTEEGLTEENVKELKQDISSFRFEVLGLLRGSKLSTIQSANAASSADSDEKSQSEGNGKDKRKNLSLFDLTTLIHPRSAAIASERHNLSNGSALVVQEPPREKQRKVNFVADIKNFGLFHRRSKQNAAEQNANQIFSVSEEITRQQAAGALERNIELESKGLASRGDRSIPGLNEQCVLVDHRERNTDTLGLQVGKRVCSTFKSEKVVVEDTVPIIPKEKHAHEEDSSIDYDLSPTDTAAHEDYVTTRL
Chain of Short transient receptor potential channel 6 (Mus musculus) (Q61143 whole entry, looked up): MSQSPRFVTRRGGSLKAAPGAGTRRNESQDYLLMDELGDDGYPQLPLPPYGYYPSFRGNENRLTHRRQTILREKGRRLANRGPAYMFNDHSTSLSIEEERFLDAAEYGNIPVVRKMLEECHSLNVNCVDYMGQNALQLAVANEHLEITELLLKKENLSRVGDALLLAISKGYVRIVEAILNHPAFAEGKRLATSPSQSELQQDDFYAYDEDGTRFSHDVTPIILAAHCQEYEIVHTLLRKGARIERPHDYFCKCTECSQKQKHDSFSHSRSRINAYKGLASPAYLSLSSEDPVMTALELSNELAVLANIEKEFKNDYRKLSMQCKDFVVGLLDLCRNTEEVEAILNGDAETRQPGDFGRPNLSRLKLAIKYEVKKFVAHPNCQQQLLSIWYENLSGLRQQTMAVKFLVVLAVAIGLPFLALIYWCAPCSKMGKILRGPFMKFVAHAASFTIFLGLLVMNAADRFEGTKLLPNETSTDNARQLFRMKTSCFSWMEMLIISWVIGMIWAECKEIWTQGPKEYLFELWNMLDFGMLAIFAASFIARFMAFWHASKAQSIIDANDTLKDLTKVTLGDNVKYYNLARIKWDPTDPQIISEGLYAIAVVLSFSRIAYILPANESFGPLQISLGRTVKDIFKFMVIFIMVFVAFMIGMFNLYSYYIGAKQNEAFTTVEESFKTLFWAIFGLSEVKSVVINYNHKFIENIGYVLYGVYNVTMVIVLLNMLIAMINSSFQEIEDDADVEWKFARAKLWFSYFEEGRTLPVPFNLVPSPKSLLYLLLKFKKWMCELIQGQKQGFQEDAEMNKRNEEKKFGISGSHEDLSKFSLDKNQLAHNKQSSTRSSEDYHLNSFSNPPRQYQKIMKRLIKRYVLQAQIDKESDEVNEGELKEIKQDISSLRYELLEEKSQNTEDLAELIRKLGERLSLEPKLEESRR

CCc1nc2ccccc2n1Cc1ccccc1OC
active: [5] 66% | [6] 48% | [13] 43.4%
inactive: [1] | [2] | [3] | [4] | [7] | [8] | [9] | [10] | [11] | [12] | [14] | [15] | [16]

COc1ccc(/C=C2\SC(=S)N(C(Cc3ccccc3)C(=O)O)C2=O)cc1 (stereo not given)
inactive: [1] | [2] | [3] | [4] | [6] | [7] | [8] | [9] | [10] | [11] | [12] | [14] | [15] | [16]
active: [5] 88% | [13] 32.2%

CNc1nc(NCc2ccccc2)c2ccccc2n1
active: [6] 69% | [9] 50.5% | [13] 26.9%
inactive: [1] | [2] | [3] | [4] | [5] | [7] | [8] | [10] | [11] | [12] | [14] | [15] | [16]

Cc1cc2cc(C#N)c(NCCNC(=S)NCCCN3CCOCC3)nc2cc1C
inactive: [1] | [2] | [3] | [4] | [6] | [7] | [8] | [9] | [10] | [11] | [12] | [14] | [15] | [16]
active: [5] 94% | [13] 26.6%

Oc1ccc(CN2CCCCC2)nc1-c1ccccc1
active: [5] 92% | [6] 43% | [13] 31.7%
inactive: [1] | [2] | [3] | [4] | [7] | [8] | [9] | [10] | [11] | [12] | [14] | [15] | [16]

Clc1ccc(C[n+]2cc(-c3ccccc3)n3c2CCC3)cc1Cl
active: [5] 93% | [6] 60% | [13] 25.4%
inactive: [1] | [2] | [3] | [4] | [7] | [8] | [9] | [10] | [11] | [12] | [14] | [15] | [16]

COC(=O)CSc1nn(-c2ccc(F)cc2)c(=S)s1
inactive: [1] | [2] | [3] | [4] | [7] | [8] | [9] | [10] | [11] | [12] | [14] | [15] | [16]
active: [5] 90% | [6] 39% | [13] 39.2%

CCC1C=C(c2ccccc2)C=CN=C1N(CC)CC (stereo not given)
inactive: [1] | [2] | [3] | [4] | [6] | [7] | [8] | [9] | [10] | [11] | [12] | [14] | [15] | [16]
active: [5] 93% | [13] 26.5%

O=C1/C(=C/c2ccccc2Cl)SC(=S)N1CCCC(=O)N(CCO)c1ccccc1
inactive: [1] | [2] | [3] | [4] | [7] | [8] | [9] | [10] | [11] | [12] | [14] | [15] | [16]
active: [5] 83% | [6] 50% | [13] 24.9%

COc1cc(CN(C)CC2CCCN(CCc3ccccc3F)C2)cc(Cl)c1OC (stereo not given)
active: [5] 93% | [13] 0.1%
inactive: [1] | [2] | [3] | [4] | [6] | [7] | [8] | [9] | [10] | [11] | [12] | [14] | [15] | [16]

CC#CC[N+](C)(C)CCCCCCCCCCCC
inactive: [1] | [2] | [3] | [4] | [7] | [8] | [10] | [11] | [12] | [14] | [15] | [16]
active: [5] 97% | [6] 55% | [9] 36% | [13] 9.36%

Cc1ccc(C(C)(C)C)cc1S(=O)(=O)Nc1nc2ccccc2nc1Cl
active: [13] 6.84%
inactive: [1] | [2] | [3] | [4] | [5] | [6] | [7] | [8] | [9] | [10] | [11] | [12] | [14] | [15] | [16]

Clc1ccc2c(c1)-c1nnc(Br)n1-c1ccccc1S2
inactive: [1] | [2] | [3] | [4] | [6] | [7] | [8] | [9] | [10] | [11] | [12] | [13] | [14] | [15] | [16]
active: [5] 83%

Cc1nn(C(=O)c2cccnc2)c(C)c1Sc1ccccc1
inactive: [1] | [2] | [3] | [4] | [6] | [7] | [8] | [9] | [10] | [11] | [12] | [14] | [15] | [16]
active: [5] 92% | [13] 16.5%

Cc1nc2ccccc2n1Cc1ccc(Br)cc1
active: [5] 96% | [6] 74% | [13] 9.19%
inactive: [1] | [2] | [3] | [4] | [7] | [8] | [9] | [10] | [11] | [12] | [14] | [15] | [16]
